# NadD block = NadD (S. aureus) enzyme inhibition; purified NadD enzyme, colorimetric absorbance read-out; inhibition, % at 20 µM; 360,000 tested, 0.78% active; AID 602399; in the data active = inhibition above about 26%
# TAG inh = reduces triacylglycerol accumulation in H9c2 cells | Nile Red lipid (TAG) fluorescence; cells loaded with 200 µM oleic acid | inhibition, % at 12.5 µM | AID 651582 | 230,000 tested, 0.66% active;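 active = pattern-corrected inhibition of lipid staining of at least 50% with the nuclear-stain viability signal not falling by more than 50%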;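 note: 0% = DMSO wells and 100% = triacsin C control wells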
# MPTP inh = permeability transition pore inhibition. isolated mouse mitochondria, Ca2+ swelling absorbance, 30 min. 360,000 tested, 1.4% active. inhibition, % at 10 µM;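 active = inhibition of 50% or more, scaled per plate between neutral and stimulator controls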;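 note: 0% = DMSO wells given calcium and 100% = 1 mM EGTA wells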
# aDG glyco up = alpha-DG glycosylation activation; Pro5-aDG cells, alpha-DG glycosylation AlphaScreen (IIH6); 0% Pro5, 100% B10-LARGE cell signal; 360,000 tested, 0.22% active; activation, % at 10 µM;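 active = activation of at least 8% versus controls, or a plate z-score of at least 8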;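 note: Pro5 are CHO cells carrying HIG-tagged alpha-DG that lacks glycosylation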
# NadD conf = confirmation of Staphylococcus aureus NadD inhibitors; shares compounds with NadD block; purified S. aureus NadD, colorimetric enzyme assay; inhibition, % at 20 µM; 2,000 tested, 13% active; AID 624309; in the data active = inhibition mostly above about 42%, no sharp cut-off; inactive = mostly below about 42%
# Rh123 counter = mitochondrial membrane potential, counter-screen; AID 624504; inhibition, % at 10 µM; shares compounds with MPTP inh; isolated mitochondria, Rhodamine 123 fluorescence; 5,000 tested, 78% active; in the data active = inhibition above about 22%;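 note: 0% = DMSO vehicle and 100% = positive control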
# H9c2 TAG conf = confirmation of triacylglycerol accumulation inhibitors; shares compounds with TAG inh; H9c2 lipid accumulation, Nile Red fluorescence; cells loaded with 200 µM oleic acid; inhibition, % at 12.5 µM; 990 tested, 71% active; AID 651629;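 active = mean inhibition across replicates of 40% or more; inactive = mean inhibition below 40%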;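 note: plate controls were DMSO only wells for no effect and Triacsin C treated wells for full effect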
# Starred values were filed as active, the others as inactive; nt = not tested or not shown; ! = repeats disagree. A selection: hits, their analogues and other compounds. The true share with any hit is near 2.7%.
SMILES,NadD block,TAG inh,MPTP inh,aDG glyco up,Rh123 counter,others
CCOc1ccccc1N1CCN(S(=O)(=O)c2ccc3c4c(cccc24)C(=O)N3)CC1,30.1*,52.3*,1.1,-0.1,nt,NadD conf=30.3;H9c2 TAG conf=4.2
COc1ccc(NC(=O)Nc2nnc(-c3ccncc3)s2)cc1,8.9,-3.3,16.2,-0.3,nt,
CCCSc1nnc(NC(=O)c2sc3nc(-c4cccs4)ccc3c2N)s1,36.5*,-9.5,75.7*,0.0,32.3*,NadD conf=10.2
Cc1ccc(Nc2cc(C)nc(-c3ccccc3O)n2)cc1,-3.3,-13.2,28.6,0.2,nt,
COc1ccc(-c2cc(C(=O)Nc3cc(OC)cc(C(=O)Nc4cccc(C(F)(F)F)c4)c3)[nH]n2)cc1,40.2*!,84.3*,54.9*!,0.6,55.8*,NadD conf=23.0;H9c2 TAG conf=76.7*
CCC(C)NC(=O)[C@H]1N2C(=O)c3c(ccc(OC)c3OC)C2SC1(C)C (some centres not stated),1.3,nt,0.0,0.0,nt,
CCOc1cc(/C=C(/C#N)c2nc3ccccc3[nH]2)ccc1Oc1ccc([N+](=O)[O-])cn1,54.2*,nt,83.0*,-0.3,44.9*,NadD conf=8.6
CCOC(=O)c1sc(NC(=O)c2cc(-c3ccc(C)cc3)nc3ccccc23)c(C#N)c1C,41.9*,5.0,88.5*,-0.2,77.9*,NadD conf=11.2
c1ccc(-c2nc(SCc3nc4ccccc4[nH]3)c3oc4ccccc4c3n2)cc1,30.8*,73.7*,50.4*,0.3,85.1*,NadD conf=41.1;H9c2 TAG conf=87.8*
CC(=O)Nc1ccc(NC2=Nc3ccccc3N3C2=Nc2c(c(C)nn2-c2ccccc2)C3c2ccccc2)cc1 (configuration not stated),37.1*,54.1*,2.3,-0.9,nt,NadD conf=30.6;H9c2 TAG conf=43.4*
c1ccc2c(c1)c1c(c3ccccc32)CN2CCCC2C1 (configuration not stated),16.0,-3.1,0.6,0.3,nt,
COc1cccc(NC(=O)c2cc([N+](=O)[O-])ccc2NCc2cccnc2)c1,-1.4,nt,2.9,0.0,nt,
Cc1ccc(S(=O)(=O)NCc2ccncc2)cc1C,0.3,-9.9,77.0*,4.1,76.4*,
Cc1ccc(C)c(CC(=O)N2CCCCC2c2cc(C(=O)Nc3ccc(F)c(Cl)c3)no2)c1 (configuration not stated),2.3,11.7,0.9,0.3,nt,
Cc1cccc(NC(=O)c2nc[nH]c2C(=O)NCCCCCCNC(=O)c2[nH]cnc2C(=O)Nc2cccc(C)c2)c1,36.8*,75.6*,2.1,-0.2,nt,NadD conf=4.0;H9c2 TAG conf=-2.2
Nc1cc(=O)[nH]c(SCC(=O)N2CCN(S(=O)(=O)c3ccc4ccccc4c3)CC2)n1,11.0,7.6,0.0,-0.8,nt,
O=C(Nc1ccsc1C(=O)O)c1ccc(Cl)cc1,-7.1,nt,0.9,0.0,nt,
CCOC(=O)N1CCN(S(=O)(=O)c2ccc3c4c(cccc24)C(=O)N3)CC1,-2.5,-5.8,0.2,-0.2,nt,
Cc1ccc(NS(=O)(=O)c2cc([N+](=O)[O-])ccc2NNC(=S)Nc2cc(C)ccc2C)c(C)c1,46.5*,nt,109.6*,-0.7,67.1*,NadD conf=40.6
O=C(Nc1ccc(Cl)c(Cl)c1)Oc1ccc(NC(=O)c2ccco2)cc1,-3.6,-110.3,102.5*,-0.1,77.3*,
O=C(c1ccc(N2CCCCC2)c([N+](=O)[O-])c1)N1CCN(c2ccccn2)CC1,-4.6,3.0,2.4,0.0,nt,
CCC/C(C#CCCN1C(=O)c2ccccc2C1=O)=C1/c2ccccc2C(=O)N1c1ccccc1,4.8,5.2,-0.5,-0.3,nt,
O=C1C2CC=CCC2C(=O)N1c1ccc(N2CCN(c3ccccn3)CC2)c([N+](=O)[O-])c1 (configuration not stated),-0.3,-4.8,55.3*,0.4,45.1*,
O=C(Nc1ccc(Br)cc1F)c1nc[nH]c1C(=O)N1CCc2ccccc2C1,8.1,13.8,0.0,-0.2,nt,
CCN1CCN(Cc2ccc(NC(=O)c3cc(NC(=O)c4cncc(-c5cccs5)c4)cc(OC)c3)cc2C(F)(F)F)CC1,34.3*,57.1*,-3.6,0.5,nt,NadD conf=11.0;H9c2 TAG conf=43.6*
SMILES,NadD block,TAG inh,MPTP inh,aDG glyco up,Rh123 counter,others
Cc1ccc(S(=O)(=O)NCC2CCCO2)cc1 (configuration not stated),3.7,-11.9,1.7,-0.1,nt,
CC(C)(C)OC(=O)NCCCCCNC(=O)c1nc[nH]c1C(=O)N1CCN(C(=O)OC(C)(C)C)CC1,-4.2,6.9,0.8,-0.2,nt,
COc1ccccc1C=NN=C(NN=Cc1ccccc1OC)NN=Cc1ccccc1OC,35.1*,56.5*,94.4*,0.9,97.3*,NadD conf=24.1
Cc1ccc(Cl)cc1NC(=O)c1ccccc1OCC(=O)Nc1ccc(Cl)cc1,-4.1,nt,88.2*,-0.6,92.9*,
CCc1nc2ccc(C(=O)NCCNC(C)=O)cn2c1N(C)Cc1ccc(OC)cc1,-2.6,17.3,-1.2,0.0,nt,
COc1cc(C(=O)C(=O)N2CCN(c3ccccc3)CC2)cc(OC)c1OC,nt,nt,0.6,0.2,nt,
CC(C)CC(C(=O)Nc1oc(-c2ccccc2)c(-c2ccccc2)c1C#N)N1C(=O)c2ccccc2C1=O (configuration not stated),35.9*,3.6,74.4*,0.2,68.9*,NadD conf=12.8
COc1ccc(-c2nc(-c3ccccc3)c(-c3cc([N+](=O)[O-])ccc3C)[nH]2)cc1O,14.2,24.0,2.4,1.9,nt,
Cc1ccccc1-c1cc(C(=O)Nc2sc(C(=O)OC(C)C)c(C)c2C#N)c2ccccc2n1,73.9*,nt,90.7*,-0.3,78.7*,NadD conf=27.3
Cc1cc(F)ccc1S(=O)(=O)Nc1ccccc1C(=O)Nc1ccccc1-c1nc2ccccc2[nH]1,33.3*,nt,72.2*,0.7,68.5*,NadD conf=-0.3
OCc1ccccc1-c1cnc2sc(NCc3ccc(F)cc3)nn12,7.9,-6.5,-1.2,0.5,nt,
O=C1/C(=C2\C(=O)N(Cc3ccc(F)cc3)c3ccccc32)SC(=S)N1CCS(=O)(=O)O,15.4,nt,2.6,-0.2,nt,
Cc1cn([C@H]2C[C@H](O)[C@@H](CCC(=O)NCc3cccc4ccccc34)O2)c(=O)[nH]c1=O,1.7,nt,-1.7,0.0,nt,
Cc1ccc(NC(=O)CSc2nc3ccc(Nc4nc(N5CCOCC5)nc(N5CCOCC5)n4)cc3s2)cc1,30.3*,83.6*,0.5,-0.6,nt,NadD conf=3.1;H9c2 TAG conf=85.7*
COc1ccc(Cl)cc1NC(=O)C(OC)c1ccccc1 (configuration not stated),-6.8,-14.8,-0.2,0.1,nt,
CCOC(=O)C(=O)N(C)c1c(CC)nc2c(OCc3ccccc3OC)cccn12,7.5,-9.9,-0.1,0.0,nt,
CCc1ccc(NC(=S)Nc2cc(C(=O)O)ccc2N2CC3CC(C2)c2cccc(=O)n2C3)cc1 (configuration not stated),10.6,-3.1,-0.3,-0.3,nt,
O=[N+]([O-])c1ccc(Nc2nc(NC3CCCCC3)nc(N3CCCC3)n2)cc1,38.9*,60.9*,2.5,-0.5,nt,NadD conf=11.0;H9c2 TAG conf=82.0*
Cc1ccc(N2C(=O)c3ccccc3C2C(=O)c2cc(C)ccc2O)cc1 (configuration not stated),1.9,nt,66.8*,0.8,70.5*,
